The values below come from PubChem BioAssay (Tox21).

Each structure is given as a SMILES string. Results filed as inconclusive are left out. The source made the active and inactive calls. Calls follow the shape of the full dose curve.

The assay in a line: qHTS assay to identify small molecule agonists of the AP-1 signaling pathway - cell viability counter screen (AID 1159525). Also: nearly all actives have a fitted effect of over 55% in size. To be noted: ME-180 (cervical carcinoma) AP-1-bla cells viability, ATP luminescence, 5 h; series mostly up to 76.8 µM. The text has this:
National Center for Advancing Translational Sciences [NCATS]
NIH Chemical Genomics Center [NCGC]
U.S. Environmental Protection Agency [EPA]
National Institutes of Environmental Health Sciences [NIEHS]
National Toxicology Program [NTP]
U.S. Food and Drug Administration [FDA]
Activator protein-1 (AP-1), a transcription factor, plays an important role in tumor genesis by regulating genes involved in cell proliferation, differentiation, apoptosis, and angiogenesis. AP-1 activity is induced by a complex network of signaling pathways that involves extracellular signals, such as growth factors. The AP-1 protein complex formed from c-Fos and c-Jun binding to the AP-1 response element results in transcriptional activation of genes containing such elements within their promoter.
Low molecular weight molecules have been discovered and developed to modulate various components of these signaling pathways, for example, MAP kinase inhibitors. However, many points of pathway modulation remain untested due to the lack of chemical probes making this signaling locus of general interest.
Using a beta-lactamase reporter-gene under control of the AP-1 response element, a cell-based assay [CellSensor(TM) AP-1-bla ME-180 developed by Invitrogen Corp.] was used to measure EGF-induced signaling. The Tox21 10K library compounds were measured for their ability to positively modulate the action of EC50 EGF on reporter gene activity. Compounds were screened in a 15-pt titration series in 1536-well format. The cytotoxicity of the Tox21 compound library against this cell line was tested in parallel by measuring the intra cellular ATP content in the same wells.
Tox21 Assay Protocol Summary:
2500 cells/5uL in Opti-MEM medium containing 0.5% dialyzed FBS, 0.1 mM NEAA, 1 mM sodium pyruvate and 10 mM HEPES was dispensed into 1536-well black wall/clear bottom plates using a Multidrop dispenser and cells were cultured at 37 degrees Celsius overnight. Next day 23 nL of compounds dissolved in DMSO, positive controls or DMSO were delivered to each well using a pin tool. The plates were incubated at 37 degrees Celsius for 5 hours. 1 uL of LiveBLAzerTM B/G FRET substrate (Solution A+B+C+D) was added to each well using a Flying Reagent Dispenser. After incubated at room temperature for 2.5 hours the plates were measured on an EnVision plate reader at Excitation 405nm, Emission1=460nm and Emission 2=530nm. The %Activity was determined from the ratio of 460nm/530nm.
After the plates were read for Beta-Lactamase assay on Envision; 3 ul Cell Titer Glo (Promega) was added to measure the cytotoxicity and the plates were then incubated at RT in dark for 30 min. The luminescence was read on ViewLux (Perkin Elmer, Shelton, CT) using 6 sec exposure. ViewLux data was expressed as relative luminescence units.
For primary data analysis, raw plate reads for each titration point were first normalized relative to […] EGF control (100%) and DMSO only wells (basal, 0%).
For primary data analysis for viability assay, raw plate reads for each titration point were first normalized Tetra n-octyl ammonium bromide control (-100%) and DMSO (control, 100%).
With `CC1(C)O[C@@H]2[C@@H](CO[C@@]3(COS(N)(=O)=O)OC(C)(C)O[C@@H]23)O1`, the compound was called inactive.
For `O=[N+]([O-])c1ccc(O)cc1` the value was “inactive”.
For `Nc1ccc(N=Nc2ccccc2)c(N)n1` the value was “inactive”.
With `C#C[C@]1(O)CC[C@H]2[C@@H]3CCc4cc(O)ccc4[C@H]3CC[C@@]21C`, the result was inactive.
For `NC(=O)c1ccc([N+](=O)[O-])cc1Cl` the value was “inactive”; for `O=c1cc[nH]c(=O)[nH]1`, “inactive”.
For `Cc1cccc(C)c1O` the value was “inactive”; for `C[C@]12C=CC(=O)C=C1CC[C@@H]1[C@@H]2C(=O)C[C@@]2(C)[C@H]1CC[C@]2(O)C(=O)CO`, “inactive”; for `CCc1cc(C(N)=S)ccn1`, “inactive”.
For `CC1=NN(c2ccccc2)C(=O)C1` the value was “inactive”; for `c1ccc2[nH]c(-c3cscn3)nc2c1`, “inactive”.
As to `CCCCCCCCCCCCCC(=O)OC(C)C`, the compound was classed as inactive.
For `Oc1cccc(O)c1` the value was “inactive”; for `Cc1cnc(NC(=O)C2=C(O)c3ccccc3S(=O)(=O)N2C)s1`, “inactive”.
To `Cc1cccc(Nc2cc(Cl)nc(SCC(=O)O)n2)c1C` belongs “inactive”; to `NC(N)=NC(N)=NCCc1ccccc1`, “inactive”.
For `Cn1cnc2c1c(=O)[nH]c(=O)n2C` the value was “inactive”; for `CC(C)(C)NCC(O)c1ccc(O)c(CO)c1` (stereo not given), “inactive”.
With `O=C(OCc1ccccc1)c1ccccc1`, the compound was called inactive.
Take `CCn1cc(C(=O)O)c(=O)c2ccc(C)nc21`: the result was inactive.
For `CC(O)COc1ccccc1` (stereo not given) the value was “inactive”; for `CCN1CCCC1=O`, “inactive”.
For `C#C[C@]1(O)CC[C@H]2[C@@H]3CCC4=CC(=O)CC[C@@H]4[C@H]3CC[C@@]21CC` the value was “inactive”; for `COc1cc2c(c(OC)c1OC)-c1ccc(OC)c(=O)cc1[C@@H](NC(C)=O)CC2`, “inactive”.
To `CCCCC/C(C=O)=C\c1ccccc1` belongs “inactive”.
In the case of `CC(C)(C)CC(C)(C)c1ccc(O)c(-n2nc3ccccc3n2)c1`, the outcome was inactive.
To `C=CCOC(=O)CC(C)C` belongs “inactive”; to `Cc1cccc2ccccc12`, “inactive”.
For `COc1cc(O)c(C(=O)c2ccccc2)cc1S(=O)(=O)O` the value was “inactive”; for `C=C(C)C(N)=O`, “inactive”; for `CC(C)=CCC/C(C)=C/CO`, “inactive”.
For `CC(C)Cc1ccc(C(C)C(=O)O)cc1` (stereo not given), the result was inactive.
To `NC(=O)N1c2ccccc2C=Cc2ccccc21` belongs “inactive”; to `CC(=O)/C=C/C1=C(C)CCCC1(C)C`, “inactive”; to `CCCCOCCOCCOC(C)=O`, “inactive”.
To `CCCCOC(=O)CCCCCCCCC(=O)OCCCC` belongs “inactive”; to `OCCCc1ccccc1`, “inactive”.
To `COCC(C)N` (stereo not given) belongs “inactive”; to `N[C@@H](Cc1c[nH]c2ccc(O)cc12)C(=O)O`, “inactive”; to `Nc1cccc(N)c1`, “inactive”.
